Assay results taken from PubChem BioAssay (NCI).
About 83,000 compounds went through this panel and 20% of them were active in at least one assay; those are over-represented in the sample as a whole.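 Results are percent growth after 48 hours of single-concentration exposure. 100 means growth as in untreated cells, lower positive values show inhibition; negative values down to -100 show cell death.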 Unmarked numbers belong to inactive results. Activity calls are given as the source filed them. The calls were made as follows: active = growth percent below 10; inactive = the rest.

test system: MDA-MB-468 breast; assay: NCI-60 one-dose screen, 48 h (100 = growth as untreated, 0 = no growth, -100 = all killed); details: 10 µM unless noted

SMILES | growth
COc1cc(/C=N/NC(=O)c2cnn3c2NC(c2ccccc2)C3)ccc1Oc1ccccc1 (stereo not given) | 6.71% (active)
COc1ccc(N=Nc2cc(OC)c(OC)c(OC)c2)cc1 | 80.9%
O=C(c1ccc(Cl)cc1)C1[C@H](c2ccc(Cl)cc2)[C@@H](c2ccccc2)NC12C(=O)Nc1ccccc12 (stereo not given in full) | 50.7%
O=C1Nc2ccc(Br)cc2C12CC(c1ccccc1)=NN2 (stereo not given) | 48.6%
COc1ccc(C(=O)Nc2cccc(C3CCc4c(cc(OC)c(OC)c4OC)O3)c2)cc1 (stereo not given) | 12.4%
O=C1/C(=C/c2cccc3cnccc23)Cc2cc(F)ccc21 | 65.2%
FC(F)(F)c1cccc([Si](F)(c2cccc(C(F)(F)F)c2)c2cccc(C(F)(F)F)c2)c1 | 54.4%
Cc1cn(C(=O)/C(Cl)=C(/Cl)C(=O)O)c2ccccc12 | 108%
CCCNC(=O)c1ccc(S(N)(=O)=O)cc1 | 82.1%
COC(=O)OC1C(O[C@H]2C[C@H]3[C@@H]4CC=C5C[C@@H](O)CC[C@]5(C)[C@H]4CC[C@]3(C)[C@H]2[C@H](C)C(=O)CCC(C)C)OCC(O)C1OC1OCC(O)C(O)C1OC(=O)c1ccc(OC)cc1 (stereo not given in full) | -22.8% (active)
O=C(/C=C1\C=CN(CCCCCCF)c2ccccc21)n1ccc2ccccc21 | 84.9%
Cc1cc(Nc2ccc(OCc3ccccc3)cc2)nc2cc(O)ccc12 | 6.48% (active)
COc1ccc(-c2cc(=O)c3c(OC)c4ccoc4cc3o2)cc1 | 101%
CCC12CCC3c4ccc(O)cc4CCC3C1CC(O)C2O (stereo not given) | 58.4%
CC1=C(SCCC(=O)OC(C[Se]C2=C(C)C(=O)c3ccccc3C2=O)C(=O)NCCCCCC(=O)OCc2ccccc2)C(=O)c2ccccc2C1=O (stereo not given) | 30.5%
O=Nc1c(-c2c(O)[nH]c3ncccc23)[nH]c2ccccc12 | 28.4%
C=CC[n+]1c(/C=C/C=C2\N(C)c3ccccc3C2(C)C)sc2ccc(OC)cc21 | -5.71% (active)
C=C1C(=O)O[C@H]2[C@H]1CC/C(CNC(=O)/C=C/c1ccccc1)=C\CC[C@@]1(C)O[C@@H]21 | -30.2% (active)
COc1ccc(-c2cc(NC(=O)Nc3ccc4ncsc4c3)no2)cc1 | 99.2%
COc1ccc(-c2nn(-c3cccc(Cl)c3)cc2-c2cc(-c3ccccc3)nc(N)n2)cc1 | 30%

SMILES | growth
O=C(Oc1ccc[nH]c1=O)c1cccc(Cl)c1 | 89.8%
CN1CCN(c2ccc(Nc3nc(NCCCNS(=O)(=O)c4ccc(Cl)cc4)c4sccc4n3)cc2)CC1 | -47.7% (active)
CNS(=O)(=O)c1n[nH]nc1-c1cc(C(C)(C)C)c(O)c(C(C)(C)C)c1 | 92.2%
Cc1cccc(N=Nc2cccc(C)c2)c1 | 108%
COc1ccc(/C=C(\C#N)c2cc(OC)c3c(c2)OCO3)cc1 | -4.06% (active)
Cc1ccc(O)c(C(=O)O)c1 | 106%
CC1Cc2c(N(C)C)ncnc2N(C)c2ccc(O)cc21 (stereo not given) | 79.4%
C[C@@H]1N=C(c2ccc(Cl)cc2Cl)Nc2nc3ccccn3c2C1=O | 53.9%
O=C1C[C@H](N2C(=O)c3ccccc3S2(=O)=O)C2CO[C@@H]1O2 | 80.3%
Cn1c2c(c3ccccc31)CCN1C[C@@H]3CCCC[C@H]3C[C@@H]21 | -16.1% (active)
Nc1nc(N)nc(N2CCCCC2)n1 | 124%
N=C(N)c1ccc(-c2ccc(-c3ccc(Cl)cc3Cl)s2)nc1 | -13.7% (active)
COc1ccc(CCN(CC(=O)N(CC(N)=O)C2CCC[C@@H]2OCc2ccccc2)C(=O)CN(C(=O)CN(CCc2ccc(Cl)cc2)C(=O)CN(C(=O)CN(C)Cc2ccccc2F)[C@H](C)C2CCCCC2)[C@H](C)C2CCCCC2)cc1OC (stereo not given in full) | 14.7%
COc1cc2nccc(Oc3ccc(NC(=O)C4(C(=O)Nc5c(F)cc(F)cc5F)CC4)cc3)c2cc1Oc1ccc(N)cn1 | 33.3%
CN(c1cc2ncc(=O)[nH]c2cc1NC(N)=NCc1ccc(Cl)cc1)C1CCCCC1 | -80.8% (active)
O=c1c2ccccc2sc2c(NCCCNCCO)nc3ccccc3c12 | -57.3% (active)
O=C(OCC(O)(CO)C(=O)NC12CC3CC(CC(C3)C1)C2)c1ccc(Cl)cc1 (stereo not given) | 100%
COc1cc(/C=C2\C(=O)N(CCCCn3c4ccccc4c(=O)c4ccccc43)c3ccccc32)cc(OC)c1O | 46.2%
C[N+]1(C)C2CC[C@@H]1CC(OC(=O)C(O)c1ccccc1)C2 (stereo not given in full) | 103%
Cn1c(=O)c2c(c3ccccc31)OC(N)=C(C#N)C21C(=O)c2ccccc2C1=O | 96.4%
